# Laboratory results as given in PubChem BioAssay (NCI).
# Compounds without any hit were thinned out: in the full panel of roughly 79,000, 15% have a hit. A number with no mark means an inactive call. The source made the active and inactive calls. No stated cut-off is given here; in the data, active means growth inhibition above about 70%; inactive means the rest.
# Columns and labels:
# [1] = NCI Yeast Anticancer Drug Screen. Data for the rad50 strain (AID 155);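 further: 0% = growth of vehicle-only cultures of the same strain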; conditions: S. cerevisiae rad50 strain growth inhibition, hits give high values
# How it was run: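 A DNA repair-deficient yeast mutant serves as the test organism; compound-induced growth inhibition is calculated against vehicle-treated cells.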
# [2] = NCI Yeast Anticancer Drug Screen. Data for the mec2-1 strain (AID 157); conditions: S. cerevisiae mec2-1 strain, hits give high values
# How it was run: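 Test agents were screened against the mec2-1 yeast strain, with defined DNA repair or cell cycle alteration. Growth was scored as inhibition against vehicle-only controls.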
# [3] = NCI Yeast Anticancer Drug Screen. Data for the sgs1 mgt1 strain (AID 161);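 further: 0% = growth of cultures given vehicle only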; conditions: S. cerevisiae sgs1 mgt1 strain, hits give high values
# How it was run: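 Inhibition of yeast growth, normalised to vehicle-treated controls, is reported for a strain bearing genetic alterations in DNA damage repair.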
# [4] = NCI Yeast Anticancer Drug Screen. Data for the cln2 rad14 strain (AID 165);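 further: 0% = growth equal to vehicle treated cultures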; conditions: S. cerevisiae cln2 rad14 strain, hits give high values
# How it was run: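 Growth of compound-exposed yeast (cln2 rad14 genotype) measured and expressed as inhibition relative to vehicle.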
# [5] = NCI Yeast Anticancer Drug Screen. Data for the bub3 strain (AID 167); conditions: S. cerevisiae bub3 mutant strain, hits give high values
# How it was run: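 Inhibition values come from growth of compound-treated mutant yeast normalised to vehicle-treated controls.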
# [6] = NCI Yeast Anticancer Drug Screen. Data for the mlh1 rad18 strain (AID 175); conditions: S. cerevisiae mlh1 rad18 strain growth inhibition, hits give high values
# How it was run: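 In this whole-cell yeast screen, a strain with altered DNA damage repair is challenged with compound, and its growth is measured against matched vehicle-treated controls.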
# [7] = at 5.0 µM (retest, dose inferred, filed as 0.5)
# [8] = at 50.0 µM (retest, dose inferred, filed as 5.0)
Structure (SMILES),"growth inhibition [1, 7]","growth inhibition [1, 8]",growth inhibition ([1]; at 50.0 µM),"growth inhibition [2, 7] [%]","growth inhibition [2, 8]",growth inhibition ([2]; at 50.0 µM),"growth inhibition [3, 7]","growth inhibition [3, 8]",growth inhibition ([3]; at 50.0 µM),"growth inhibition [4, 7] [%]","growth inhibition [4, 8]",growth inhibition ([4]; at 50.0 µM),"growth inhibition [5, 7]","growth inhibition [5, 8]",growth inhibition ([5]; at 50.0 µM),"growth inhibition [6, 7]","growth inhibition [6, 8]",growth inhibition ([6]; at 50.0 µM)
O=C1/C(=C/c2ccc(Cl)cc2)CCC/C1=C\c1ccc(O)c(CN2CCCCC2)c1,31%,52%,2.4%,2,17%,1.75%,7%,20%,69%,7,24%,51.9%,-48%,17%,72.3% (active),16%,20%,90.6% (active)
Cc1ccc2[nH]c3cc4ccncc4cc3c2c1,-127%,95% (active),48.5%,30,95% (active),98.6% (active),-15%,94% (active),3.7%,35,96% (active),96.7% (active),47%,96% (active),97.2% (active),40%,95% (active),49.9%
O=C1c2sccc2-c2cccc3cccc1c23 (tested in a mixture with another compound),87% (active),98% (active),97.2% (active),63,99% (active),98% (active),59%,99% (active),96.2% (active),20,96% (active),82.5% (active),29%,98% (active),83.2% (active),86% (active),98% (active),95% (active)
Nc1nc(=O)n(C2OC(CO)C(O)C2O)cc1[N+](=O)[O-] (configuration not stated),-10%,-9%,-5.75%,-6,-15%,18.9%,-2%,-5%,4.45%,-40,-13%,-10.2%,-7%,1%,-12.7%,1%,-5%,17.9%
O=C(O)Cc1ccc2c3c(cccc13)CC2,44%,90% (active),88.1% (active),12,94% (active),91.8% (active),20%,78% (active),91.2% (active),23,77% (active),90.2% (active),16%,86% (active),92.2% (active),27%,91% (active),92.8% (active)
CCc1c(C)[nH]c2c([N+](=O)[O-])cccc12,5%,29%,95.2% (active),8,-14%,94.5% (active),-3%,-1%,95.2% (active),-6,-2%,94.5% (active),-13%,3%,96% (active),1%,27%,94.8% (active)
O=C(CBr)N1c2ccccc2Sc2ccc3ccccc3c21,93% (active),99% (active),90.5% (active),49,99% (active),90.7% (active),81% (active),99% (active),91.7% (active),62,99% (active),90% (active),74% (active),99% (active),91% (active),88% (active),98% (active),88.2% (active)
Nc1nc(N)c(C(=O)SCc2ccccc2)nc1Cl,6%,70% (active),66%,2,57%,58.9%,3%,52%,97.4% (active),2,70% (active),4.95%,-2%,62%,7.45%,5%,94% (active),69.3%
C/C=C/C1=C(Cl)C(=O)[C@@H](Cl)[C@@]1(O)C(=O)OC,48%,97% (active),87% (active),61,99% (active),90.1% (active),78% (active),99% (active),91% (active),21,97% (active),79.2% (active),66%,95% (active),87.3% (active),85% (active),99% (active),90.2% (active)
